Read-out in experiment [1]: Intercellular Adhesion Molecule 1 (ICAM1), ICAM1 (gene 3383)
Briefly: BSK_BE3C_ICAM1: BioMAP Diversity Plus: BE3C Assay for Intercellular Adhesion Molecule 1 (ICAM1) Biomarker Activity (AID 2284278).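 Further: cell-surface ICAM-1 protein level quantified by ELISA.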 Conditions: primary human bronchial epithelial cells. The method, boiled down:
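Primary human bronchial epithelial cells were exposed to compound for 24 h, after which cell-surface ICAM-1 was quantified by ELISA. Activity was fitted in the gain-of-signal direction against DMSO as negative control and baseline.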

Read-out in experiment [2]: Interferon-inducible T-cell alpha chemoattractant (ITAC), CXCL11 (gene 6373)
Briefly: BSK_BE3C_ITAC: BioMAP Diversity Plus: BE3C Assay for Interferon-inducible T-cell alpha chemoattractant (ITAC) Biomarker Activity (AID 2284279). The conditions noted are these: primary human bronchial epithelial cells. In short, it runs like this: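 ELISA for I-TAC in primary human bronchial epithelial cultures 24 h post-treatment, fitted relative to DMSO baseline in positive direction. Cytotoxicity checked in parallel cultures by sulforhodamine B protein staining.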

Read-out in experiment [3]: Interleukin-8 (IL8), CXCL8 (gene 3576)
Briefly: BSK_BE3C_IL8: BioMAP Diversity Plus: BE3C Assay for Interleukin-8 (IL8) Biomarker Activity (AID 2284280). The conditions noted are these: primary human bronchial epithelial cells. In short, it runs like this:
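IL-8 signal gain, normalised to DMSO vehicle, was scored after a 24 h chemical exposure of primary human bronchial epithelial cells, with detection by ELISA.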

Read-out in experiment [4]: Epidermal growth factor receptor (EGFR), EGFR (gene 1956)
Briefly: BSK_BE3C_EGFR: BioMAP Diversity Plus: BE3C Assay for Epidermal growth factor receptor (EGFR) Biomarker Activity (AID 2284281). The conditions noted are these: primary human bronchial epithelial cells. In short, it runs like this:
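Compound is added to human bronchial epithelial cells, cells incubate 24 h, then EGFR is detected by ELISA. Values reflect positive-direction fitting relative to DMSO.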

Read-out in experiment [5]: KRT18 (gene 3875)
Briefly: BSK_BE3C_Keratin818: BioMAP Diversity Plus: BE3C Assay for Keratin 818 Biomarker Activity (AID 2284282). Conditions: primary human bronchial epithelial cells. In short, it runs like this: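 Human primary bronchial epithelial cells in the BE3C system were exposed to test chemical for 24 h, then Keratin 8/18 was quantified by ELISA. Activity was fitted in the positive direction against DMSO as negative control and baseline.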

Read-out in experiment [6]: Matrix Metallopeptidase 9 (MMP9), MMP9 (gene 4318)
As to the kind of experiment: BSK_BE3C_MMP9: BioMAP Diversity Plus: BE3C Assay for Matrix Metallopeptidase 9 (MMP9) Biomarker Activity (AID 2284283). The conditions noted are these: primary human bronchial epithelial cells. The method, boiled down:
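Endpoint is the ELISA MMP-9 signal in human primary bronchial epithelial cultures taken 24 h after chemical dosing. DMSO serves as negative control and baseline, with gain-of-signal fitting.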

Read-out in experiment [7]: Plasminogen activator inhibitor-1 (PAI1), SERPINE1 (gene 5054)
As to the kind of experiment: BSK_CASM3C_PAI1: BioMAP Diversity Plus: CASM3C Assay for Plasminogen activator inhibitor-1 (PAI1) Biomarker Activity (AID 2284284).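 Further: PAI-1 protein level measured by ELISA 24 h after dosing.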 The conditions noted are these: primary human coronary artery smooth muscle cells.

Read-out in experiment [8]: Monocyte Chemoattractant Protein-1 (MCP1), CCL2 (gene 6347)
Briefly: BSK_hDFCGF_MCP1: BioMAP Diversity Plus: hDFCGF Assay for Monocyte Chemoattractant Protein-1 (MCP1) Biomarker Activity (AID 2284285). The conditions noted are these: primary human foreskin fibroblasts. In short, it runs like this:
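Human foreskin fibroblasts (hDFCGF system) were exposed to compound and secreted MCP-1 was measured by ELISA after 24 hours. Activity was fitted relative to DMSO. Cytotoxicity was checked by SRB total-protein staining in parallel cultures.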

Read-out in experiment [9]: Intercellular Adhesion Molecule 1 (ICAM1), ICAM1 (gene 3383)
Briefly: BSK_hDFCGF_ICAM1: BioMAP Diversity Plus: hDFCGF Assay for Intercellular Adhesion Molecule 1 (ICAM1) Biomarker Activity (AID 2284287). Conditions: primary human foreskin fibroblasts. The method, boiled down:
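Primary human foreskin fibroblasts (hDFCGF system) dosed with chemical; ICAM-1 quantified by ELISA at 24 h relative to DMSO. Parallel SRB total-protein staining to assess overt cytotoxicity.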

Read-out in experiment [10]: TIMP metallopeptidase inhibitor 2 (TIMP2), TIMP2 (gene 7077)
As to the kind of experiment: BSK_hDFCGF_TIMP2: BioMAP Diversity Plus: hDFCGF Assay for TIMP metallopeptidase inhibitor 2 (TIMP2) Biomarker Activity (AID 2284289). The conditions noted are these: primary human foreskin fibroblasts. In short, it runs like this:
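Primary human foreskin fibroblasts in the hDFCGF system, dosed for 24 h; TIMP-2 level measured by ELISA, fitted in the positive direction against DMSO; cytotoxicity checked in parallel by sulforhodamine B total protein staining.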

Read-out in experiment [11]: Thrombomodulin, THBD (gene 7056)
Briefly: BSK_LPS_Thrombomodulin: BioMAP Diversity Plus: LPS Assay for Thrombomodulin Biomarker Activity (AID 2284296). The conditions noted are these: primary human HUVEC with PBMC. In short, it runs like this: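 Human umbilical vein endothelial cells co-cultured with PBMC and stimulated with LPS; cell-surface thrombomodulin measured by ELISA 24 hours after compound. Gain or loss versus DMSO; cytotoxicity checked by SRB staining in parallel cultures.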

Read-out in experiment [12]: Interleukin-8 (IL8), CXCL8 (gene 3576)
Briefly: BSK_MyoF_IL8: BioMAP Diversity Plus: MyoF Assay for Interleukin-8 (IL8) Biomarker Activity (AID 2284261). Conditions: primary human lung fibroblasts. The method, boiled down:
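DMSO-normalised, upward-fitted IL-8 ELISA signal; human lung fibroblasts, 24 h chemical treatment.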

Read-out in experiment [13]: Decorin, DCN (gene 1634)
As to the kind of experiment: BSK_MyoF_Decorin: BioMAP Diversity Plus: MyoF Assay for Decorin Biomarker Activity (AID 2284265). The conditions noted are these: primary human lung fibroblasts. In short, it runs like this:
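In this multiplexed fibroblast system, secreted or surface decorin is detected by ELISA one day after dosing, with increases scored against the DMSO vehicle.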

The nature of experiment [14]: BSK_MyoF_SRB: Viability Assessment in the BioMAP Diversity Plus: MyoF Assay (AID 2284267).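 Further: total protein by SRB absorbance in parallel cultures as cytotoxicity measure; cells assessed 24 h after compound addition.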 Conditions: primary human lung fibroblasts. The method, boiled down: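 Human lung fibroblasts dosed with chemical and assessed 24 h later for overt cytotoxicity in parallel cultures. Total protein quantified by sulforhodamine B staining (0.1% SRB after 10% TCA fixation), read at 560 nm, analysed in positive direction versus DMSO baseline.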

Read-out in experiment [15]: Matrix Metallopeptidase 1 (MMP1), MMP1 (gene 4312)
Briefly: BSK_MyoF_MMP1: BioMAP Diversity Plus: MyoF Assay for Matrix Metallopeptidase 1 (MMP1) Biomarker Activity (AID 2284268). Conditions: primary human lung fibroblasts. The method, boiled down: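 Fibroblasts from human lung receive compound for 24 h before ELISA quantitation of MMP1. DMSO serves as baseline, and the endpoint is fitted for signal gain.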

Experiment [16] is described as follows: IUF_NPC2c_oligodendrocyte_migration_120hr: Leibniz Research Institute for Environmental Medicine (IUF) 120-hour Neural Progenitor Cell Migration Assay for Oligodendrocyte Migration (NPC2c) (AID 2284297).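 Further: O4-positive oligodendrocyte migration distance divided by radial glia migration distance.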 In short, it runs like this: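 Using fetal brain neural progenitor spheres differentiating in N2 medium at 37C, compounds were present for 120 h. Oligodendrocyte migration distance, normalized to radial glia migration, was measured from imaged O4 staining.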

A short description of experiment [17]: IUF_NPC2a_radial_glia_migration_120hr: Leibniz Research Institute for Environmental Medicine (IUF) 120-hour Neural Progenitor Cell Migration Assay for Radial Glia Migration (NPC2a) (AID 2284298). The method, boiled down:
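Exposure of 0.3 mm primary hNPC spheres runs day 0 to 120 h with a half-volume medium change at day 3. Fixed cells get Hoechst staining; high-content analysis of nuclear positions yields radial glia migration distance per well, compared against DMSO controls.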

Experiment [18] is described as follows: IUF_NPC2a_radial_glia_migration_72hr: Leibniz Research Institute for Environmental Medicine (IUF) 72-hour Neural Progenitor Cell Migration Assay for Radial Glia Migration (NPC2a) (AID 2284299). In short, it runs like this: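 Human fetal cortex (GW 16-19) neural progenitor spheres, 0.3 mm, plated on poly-D-lysine/laminin in N2 differentiation medium with compound from day 0. Radial glia migration distance (um, sphere core edge to migration edge) measured manually in four directions on 72 h brightfield images; well mean used.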

Experiment [19] in a line: IUF_NPC2b_neuronal_migration_120hr: Leibniz Research Institute for Environmental Medicine (IUF) 120-hour Neural Progenitor Cell Migration Assay for Neuron Migration (NPC2b) (AID 2284300). In short, it runs like this:
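Fetal human NPC spheres migrate on PDL/laminin during 120 h compound treatment; neuronal migration distance, glia-normalized, scored versus DMSO control.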

A short description of experiment [20]: IUF_NPC3_neuronal_differentiation_120hr: Leibniz Research Institute for Environmental Medicine (IUF) 120-hour Neuronal Differentiation Assay (NPC3) (AID 2284301). In short, it runs like this:
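Single 0.3 mm neurospheres from human fetal cortex were plated in differentiation medium containing test compound. Medium was half-replaced on day 3. After 120 h cells were fixed, immunostained and imaged, and neuronal fraction was scored against DMSO control.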

Values joined by “and” are separate entries in the source; they are usually repeats but may differ in a detail not shown here. Equal values may be shown once. Active and inactive are the calls of the source. How the source made its calls: active means hit-call score of the fitted dose curve at least 0.9, where 1 is the maximum; inactive means score below 0.9.

With `CC(CN=Cc1ccccc1O)N=Cc1ccccc1O` (stereo unspecified), the result in experiment [1], in experiment [2], in [3], in experiment [4], in [5] and in experiment [6] was inactive. For the same compound, the outcome in experiment [7], in [8], in experiment [9], in [10] and in [11] was inactive.

Consider `O=C(Nc1ccc2c(O)c(N=Nc3ccc(N=Nc4ccc(S(=O)(=O)O)cc4)cc3)c(S(=O)(=O)O)cc2c1)c1ccccc1`, for which the result in experiment [1], in experiment [3], in experiment [4], in [5], in [6] and in experiment [7] was inactive. Also, the result in [8], in experiment [9], in experiment [10] and in experiment [11] was inactive. Moreover, in experiment [2], the AC50 (commonly the concentration at which the activity in the assay is half-maximal) is 30.4 µM (active) and 20 µM (active).

As to `O=C1c2ccccc2C(=O)c2c(O)ccc(O)c21`, the outcome in experiment [12], in experiment [13] and in experiment [14] was inactive. In addition, the AC50 in experiment [15] was 3.25 µM (active).

Regarding `COc1cc(Cl)c(OC)cc1N`, the outcome in experiment [12], in experiment [13], in [14] and in experiment [15] was inactive.

`CN(C)CCOC(C)(c1ccccc1)c1ccccn1` (stereo unspecified): the compound was classed as inactive in [16], in experiment [17], in [18], in experiment [19] and in experiment [20].

As for `O=CN1CCOCC1`, the result in experiment [1], in experiment [2], in experiment [3], in [4], in [5] and in experiment [6] was inactive. Also, the outcome in experiment [7], in experiment [8], in experiment [9], in experiment [10] and in [11] was inactive.

Turning to `CCCCCCCCCCCCCCCC(=O)OC/C=C(C)/C=C/C=C(C)/C=C/C1=C(C)CCCC1(C)C`, the outcome in experiment [12], in experiment [13], in experiment [14] and in experiment [15] was inactive.

Regarding `CCOC(=O)C(C#N)=C(c1ccccc1)c1ccccc1`, the outcome in [1], in experiment [2], in experiment [3], in experiment [4], in experiment [5] and in experiment [6] was inactive. In addition, the result in experiment [7], in [8], in experiment [9], in experiment [10] and in experiment [11] was inactive.

Consider `COCCOCCOCCO`, for which the compound was classed as inactive in experiment [16], in experiment [17], in experiment [18], in experiment [19] and in experiment [20].

The record behind these values is PubChem BioAssay (EPA / NIEHS).
